# Source: PubChem BioAssay (National Center for Advancing Translational Sciences (NCATS))
# D3 antag: antagonists of human D3 dopamine receptor | P35462 | D3R cells, DiscoveRx beta-arrestin luminescence, antagonist mode; active compounds read low | max response, negative = inhibition, % | 360,000 tested, 2.5% active; in the data active = max response below about -50%; inconclusive = no clear call, values can overlap the other calls
# Target sequence (P35462 whole entry, looked up): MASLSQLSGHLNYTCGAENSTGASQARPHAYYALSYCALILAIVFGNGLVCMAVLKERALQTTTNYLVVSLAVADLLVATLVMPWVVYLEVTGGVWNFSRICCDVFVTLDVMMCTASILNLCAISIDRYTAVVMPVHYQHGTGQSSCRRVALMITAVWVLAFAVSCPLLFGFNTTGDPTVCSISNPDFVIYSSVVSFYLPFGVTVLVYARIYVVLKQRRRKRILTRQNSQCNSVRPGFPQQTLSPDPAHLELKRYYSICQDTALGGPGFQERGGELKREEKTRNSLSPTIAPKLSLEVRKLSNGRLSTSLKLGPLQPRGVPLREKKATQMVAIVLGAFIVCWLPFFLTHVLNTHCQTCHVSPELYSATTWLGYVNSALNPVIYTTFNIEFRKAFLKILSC
#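 Cells plated overnight at 1500 cells/well, then exposed to library compounds with dopamine controls for 90 minutes at 37 degrees C. DiscoveRx reagent added for 30–60 minutes at room temperature; luminescence read, quantitative HTS format.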
# D1 ag: agonists of human D1 dopamine receptor; P21728; HEK293 T-REx D1 cells, calcium flux, agonist mode; activation, % at 2 µM; 360,000 tested, 1% active; in the data active = activation above about 30%
#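 Inducible HEK293 T-REx D1 cells, force-coupled to calcium signalling, were plated at 4000 cells/well with tetracycline and held overnight at 30 C. After no-wash calcium dye loading, compound-evoked calcium rise over 180 s flagged agonists.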
# DRD3 agonist: activates the human D3 dopamine receptor; P35462; D3R DiscoveRx beta-arrestin cells, luminescence, 90 min; max activation, %; 410,000 tested, 0.58% active; in the data active = max activation above about 30%
#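 Cells at 1500/well, incubated overnight, then treated with pinned compounds (dopamine as control) for 90 min at 37 degrees C. DiscoveRx reagent added for 30 - 60 minutes at room temperature; luminescence read.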
# D1 potentiator: enhances dopamine response at the human D1 receptor | HEK293 TREx D1 cells, calcium flux, dopamine EC20 potentiation | 360,000 tested, 0.036% active | potentiation, % at 10 µM | P21728; in the data active = potentiation above about 30%
# D1 antag: blocks dopamine activation of the human D1 receptor; 360,000 tested, 3.2% active; HEK293 TREx D1 cells, calcium flux, dopamine EC80; active compounds read low; P21728; activity change, negative = inhibition, % at 10 µM; in the data active = activity change below about -30%
#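 Using tetracycline-induced force-coupled D1 Hek293 cells and a calcium dye, signals were followed for 180 s after compound, then for 180 s after EC80 dopamine, to detect inhibitors.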
# A number is an active result; i = inactive; ? = inconclusive; nt = no result given. Only some compounds are listed: those with a hit (about 6.1% of all), similar ones and a draw of the others.
SMILES,D3 antag,D1 ag,DRD3 agonist,D1 potentiator,D1 antag
OC(C#CCN1CCCCC1)c1ccccc1 (stereo unspecified),-51,i,i,i,i
CCn1c(C(=O)NCc2ccc(OC(C)C)cc2)cc2oc3ccccc3c21,nt,i,i,i,i
O=C(CNC(=O)C1CCCCCC1)OC(C(=O)Nc1cc(C(F)(F)F)ccc1Cl)c1ccccc1 (stereo unspecified),nt,i,nt,i,i
O=C(CCN1C(=O)c2ccccc2C1=O)N1CCCCCC1,-51,i,i,i,i
CCOC(=O)N1CCN(C(=O)c2cnn3c(C)c(Cc4ccc(C)cc4)c(C)nc23)CC1,i,i,i,i,i
O=C(CC1Sc2ccccc2NC1=O)c1ccc(Br)cc1 (stereo unspecified),i,i,i,i,-56
Cc1ccc(C2=Nc3ccccc3NC(c3ccncc3)=N2)cc1,nt,i,i,i,i
Fc1ccc(-c2cc(C(F)(F)F)nc(NCc3ccccc3)n2)cc1,nt,36,i,i,i
O=C1S/C(=C/c2ccc(N3CCOCC3)o2)C(=O)N1Cc1ccc(F)cc1,i,83,i,i,i
CCN(CC)S(=O)(=O)c1cccc(C(=O)Oc2cccnc2)c1,-53,i,i,i,i
Cc1ccc(CNS(=O)(=O)c2cc3[nH]c(=O)c(=O)[nH]c3cc2C)cc1,nt,i,i,i,i
Cc1ccc(N(CC(=O)NCCc2ccccc2)S(=O)(=O)N(C)C)cc1,nt,i,i,i,i
Cc1ccc2nc(-c3ccncc3)c(Nc3ccc(C(C)C)cc3)n2c1,nt,i,i,i,i
COc1ccc(S(=O)(=O)N2CCCCCC2)cc1N(C)S(=O)(=O)c1ccccc1,i,i,i,i,-42
Cc1sc2nc[nH]c(=O)c2c1-c1ccc(F)cc1,i,i,i,i,i
CCOC(=O)c1c(C)[nH]c(C)c1S(=O)(=O)N(C)CC(=O)NCc1ccc(Cl)cc1,nt,i,i,i,i
CC1Cc2cc(S(=O)(=O)CCC(=O)Nc3ccc(F)cc3Cl)ccc2N1C(=O)C1CC1 (stereo unspecified),nt,i,i,i,i
COc1ccc(CCNC(=S)N2CCC(C(=O)c3ccc(F)cc3)CC2)cc1OC,i,i,i,i,-43.9
COc1ccc(C)cc1NC(=O)Nc1ccccc1OCc1cc(=O)n2ccccc2n1,nt,i,i,i,i
Cc1ccc2c(c1)C(c1ccncc1)=NNC(c1ccccc1)=N2,i,i,i,i,i
O=C(Nc1cccc(C(F)(F)F)c1)C1CCCN(S(=O)(=O)c2cccc3nonc23)C1 (stereo unspecified),nt,i,i,i,i
O=C(Nc1csc([N+](=O)[O-])c1)Nc1c(Cl)cccc1Cl,i,i,i,i,-45
CC1(C)CC(=O)C2=C(C1)OC1=C(C(=O)CC(C)(C)C1)C2c1cccc([N+](=O)[O-])c1,-78,nt,i,nt,nt
COc1nccnc1NS(=O)(=O)c1ccc(NC(=S)NC(=O)/C=C/c2ccc(F)cc2)cc1,i,i,i,i,-38
NC(=O)CSc1nnc(Cc2csc(Nc3ccccc3)n2)n1Cc1ccccc1,i,i,i,i,i
SMILES,D3 antag,D1 ag,DRD3 agonist,D1 potentiator,D1 antag
COc1cc(CN2CCC(C)CC2)ccc1OCc1ccccc1,?,i,i,i,i
COc1cc(C(=O)OCCCN2CCOCC2)ccc1O,i,i,i,i,i
COC(=O)c1sccc1NC(=O)CSc1ccccc1NS(=O)(=O)c1ccccc1Cl,i,i,i,i,i
O=C(Nc1ccccc1C(=O)O)c1cc(S(=O)(=O)N2CCCCC2)c(Cl)cc1Cl,i,i,31,i,i
COc1ccc(Cl)cc1NC(=O)CSc1cn(CC(=O)N2CCCCC2)c2ccccc12,nt,i,i,i,i
Cc1ccc(NC(=O)CCCSc2ccccc2)cc1S(=O)(=O)N1CCOCC1,i,i,i,i,-40
COc1ccc(C(=O)N2CCc3cc4c(cc3C2C)OCCCO4)cc1 (stereo unspecified),i,i,44.1,i,i
CC1=NN(C(N)=S)C(=O)C1N=Nc1ccccc1O (stereo unspecified),i,i,i,i,i
COc1ccc(/C=N/N2CCN(Cc3ccc(C)cc3)CC2)cc1Br,-92,i,i,i,i
CN(C)c1nc(N(C)C)n(C(=O)c2ccc(F)cc2)n1,i,i,i,i,-33
CC1CCC2C(=O)N(c3ccc(C(=O)Oc4cccc5cccnc45)cc3)C(=O)C2C1 (stereo unspecified),-68,i,i,i,i
CC(C)(C)OC(=O)N(c1cccc2cccnc12)S(=O)(=O)c1ccccc1Br,nt,i,nt,i,i
CCOC(=O)N1CCC(Nc2c(NCCCOC)c(=O)c2=O)CC1,i,i,i,i,-34
Cc1ccc(NC(=O)CSc2nc3c(oc4ccccc43)c(=O)n2-c2ccc(F)cc2)c(C)c1,nt,i,i,i,i
Cc1cn(CC2COC(C)(C)O2)c(=O)[nH]c1=O (stereo unspecified),i,i,i,i,-30
N#C/C(=C/c1ccc(N2CCCC2)c([N+](=O)[O-])c1)c1nc2ccccc2[nH]1,?,i,i,i,i
CCOc1ccc(CCNC(=O)Cn2nc(CC)n3c(cc4sccc43)c2=O)cc1,nt,i,i,i,i
Cc1cc2c(n1-c1ccc(C(=O)NCc3cccc(Br)c3)cc1)CCC(C)C2 (stereo unspecified),nt,i,i,i,-60
COc1ccc(NC(=O)COc2cccc(C(F)(F)F)c2)cn1,i,i,i,i,i
Cc1cc(Br)ccc1NCc1ccccn1,i,i,i,i,-56
CCOC(=O)c1c(C)n(C)c2ccc(OCC(O)Cn3nc(C)cc3C)cc12 (stereo unspecified),i,i,i,i,i
COc1ccccc1NS(=O)(=O)c1cccc(C(=O)N/N=C/c2c(CO)cnc(C)c2O)c1,i,i,i,i,-30
CN1C(=O)c2cccc3c(Cl)ccc(c23)C1=O,i,i,i,i,i
CC(C)(C)C(=O)NCCc1csc2nc(-c3ccc(F)cc3)nn12,nt,i,i,i,i
C[C@H](CO)N1C[C@H](C)[C@@H](CN(C)Cc2ccc3c(c2)OCCN3C)OCc2cnnn2CCCC1=O,-88,nt,i,nt,nt
CCN(C(=O)C1CCCN(c2ncnc3c2nc2n3CCCCC2)C1)c1cccc(C)c1 (stereo unspecified),nt,i,i,i,i
Cc1cc(C)c(NC(=O)CSc2nc3ccccc3c3nc(-c4ccccc4)nn23)c(C)c1,nt,i,i,i,i
CCCC1([C@H](O)C/C=C/[C@H]2[C@H](O)CC(=O)[C@@H]2CCCCCCC(=O)OC)CCC1,nt,nt,i,nt,nt
O=C(Nc1nc(-c2cccc([N+](=O)[O-])c2)cs1)C(c1ccccc1)c1ccccc1,-53,i,i,i,i
O=C(C1CCCN(Cc2ccccc2)C1)N1CCc2ccccc2C1 (stereo unspecified),-89,i,i,i,i
